D1 potentiator: potentiators of human D1 dopamine receptor; P21728; HEK293 TREx D1 cells, calcium flux, dopamine EC20 potentiation; potentiation, % at 10 µM; 360,000 tested, 0.036% active; in the data active means potentiation above about 30%
D1 antag: human D1 dopamine receptor antagonism; P21728; HEK293 TREx D1 cells, calcium flux, dopamine EC80; active compounds read low; activity change, negative = inhibition, % at 10 µM; 360,000 tested, 3.2% active; AID 504652; in the data active means activity change below about -30%
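Kinetic fluorescence of a calcium dye serves as the read-out. D1-expressing Hek293 Trex cells, induced overnight at 30 C, are exposed to compound for 180 s before an EC80 dopamine addition, then read 180 s further.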
D3 ag: D3 dopamine receptor (human) agonism; P35462; D3R DiscoveRx beta-arrestin cells, luminescence, 90 min; max activation, %; 410,000 tested, 0.58% active; AID 652048; in the data active means max activation above about 30%
Target sequence (P35462 whole entry, looked up): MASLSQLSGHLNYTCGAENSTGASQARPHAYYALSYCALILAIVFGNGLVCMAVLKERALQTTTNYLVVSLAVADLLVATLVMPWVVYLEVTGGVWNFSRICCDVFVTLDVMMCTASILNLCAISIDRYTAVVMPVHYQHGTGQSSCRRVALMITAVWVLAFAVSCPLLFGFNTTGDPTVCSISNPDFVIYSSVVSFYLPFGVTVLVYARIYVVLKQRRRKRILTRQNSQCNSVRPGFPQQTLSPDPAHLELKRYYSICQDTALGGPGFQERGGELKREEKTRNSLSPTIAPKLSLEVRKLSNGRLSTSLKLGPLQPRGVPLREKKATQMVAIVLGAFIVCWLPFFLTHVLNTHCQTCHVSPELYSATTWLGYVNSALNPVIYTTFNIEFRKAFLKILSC
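Agonist-mode cell screen: cells plated at 1500/well and incubated overnight at 37 °C, then exposed to library compounds for 90 min at 37 °C. Detection reagent was added for 30–60 min at room temperature, and luminescence was read.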
D1 ag: agonists of human D1 dopamine receptor. P21728. HEK293 T-REx D1 cells, calcium flux, agonist mode. activation, % at 2 µM. 360,000 tested, 1% active; in the data active means activation above about 30%
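Agonism was scored from calcium flux recorded over 180 s (1 read/s) after pintool compound addition, following a 10-cycle baseline. Cells were inducible force-coupled HEK293 TREx D1, plated overnight at 30 C and loaded with no-wash calcium dye.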
D3 antag: antagonists of human D3 dopamine receptor; D3R cells, DiscoveRx beta-arrestin luminescence, antagonist mode; active compounds read low; 360,000 tested, 2.5% active; P35462; max response, negative = inhibition, %; in the data active means max response below about -50%; inconclusive means no clear call, values can overlap the other calls
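Cells expressing the human receptor were seeded at 1500 cells/well, incubated overnight at 37 degrees C in 5% CO2, then exposed to library compounds with dopamine controls for 90 minutes at 37 degrees C before luminescent detection.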
A number is an active result; i = inactive; ? = inconclusive; nt = not tested or not shown; ! = not confirmed by another sample. This is a sample that favours compounds with a hit; in the whole collection about 6% have one here.

SMILES	D1 potentiator	D1 antag	D3 ag	D1 ag	D3 antag
O=C(Cn1c2[n+](c3ccc(C(F)(F)F)cc31)CCCCC2)c1cccc([N+](=O)[O-])c1	i	i	i	i	-89
O=[N+]([O-])c1cc(CN2CCN(c3cccc(C(F)(F)F)c3)CC2)c2cccnc2c1O	i	i	i	i	-106
CC(C)CCn1nnnc1C(c1ccc(F)cc1)N1CCN(C(=O)c2ccco2)CC1 (centres undefined)	i	i	i	i	-75.8
Cc1[nH]nc2c1C1(CCOCC1)C(C#N)=C(N)O2	i	i	i	i	i
O=C(NCc1ccc(F)cc1Cl)C1CCN(S(=O)(=O)N2CCCCC2)CC1	i	i	i	50	i
CCc1nnc(NS(=O)(=O)c2ccc(NC(=S)NC(=O)/C=C/c3ccc(OC)cc3)cc2)s1	i	-30	i	i	-73
COc1ccc(C(=O)C2CCCN(Cc3sc(N4CCCC4)nc3Cl)C2)c(OC)c1 (centres undefined)	i	-41	i	i	-65
Cc1ccc(NC(=O)c2ccc(S(=O)(=O)N3CCOCC3)cc2)cc1	i	i	i	i	i
CC1CCCCC1NC(=O)/C(C#N)=C/c1ccc2c(c1)OCCO2 (centres undefined)	i	i	i	i	i
Cc1ccc(NC(=O)Cn2nc(C)c([N+](=O)[O-])c2C)cc1Cl	i	i	i	i	-55
COC(=O)N/N=C/c1cc(N=Nc2ccccc2)ccc1O	i	-34	i	i	-63
CCOC(=O)C1=CCC(c2ccc(C)cc2)N(S(=O)(=O)c2ccc(C)cc2)C1 (centres undefined)	nt	nt	i	nt	i
Cc1ccc(CNC(=O)c2cc(=O)c3cc(C)ccc3o2)cc1	i	i	i	60!	i
Clc1ccccc1OCCN1CCCCC1	i	i	i	i	-80
CN1CCN(C2=Nc3ccccc3Cc3ccccc32)CC1	nt	nt	i	nt	nt
COc1ccc(CCNC(=O)CN2C(=O)COc3ccc(S(=O)(=O)N4CCCC4)cc32)c(OC)c1	i	-85.6!	i	i	i
Cc1ccc(-c2nc(CN3CCCC(C(=O)N4CCOCC4)C3)c(C)o2)cc1 (centres undefined)	i	-33.8	i	i	i
COc1cc(C2NC(=O)NC(C)=C2C(=O)OCC2CCCO2)ccc1O (centres undefined)	i	i	31	i	i
COc1cc2c(C#CCCO)c(-c3ccsc3)oc(=O)c2cc1OC	nt	nt	i	nt	i
O=C(NCC(c1cccnc1)N1CCN(Cc2ccccc2)CC1)C(=O)Nc1cccc(Cl)c1 (centres undefined)	i	i	i	i	nt
COc1ccccc1CNC(=O)c1cc2c(=O)oc3ccc(C)cc3c2s1	i	i	i	i	nt
CCOC(=O)c1nnc(-c2cccs2)nc1Oc1ccc(Cl)cc1	i	i	i	i	-67
COc1ccccc1C(CNC(=O)CNC(=O)c1ccc(C)c(C)c1)N1CCCC1 (centres undefined)	nt	i	i	i	i
COc1ccccc1NS(=O)(=O)c1ccc(NN=C2CCCCC2)c([N+](=O)[O-])c1	i	i	i	i	-61
Cc1ccc(C(C)C)cc1OCC(=O)NC1CCCCCCC1	i	i	i	i	i
SMILES	D1 potentiator	D1 antag	D3 ag	D1 ag	D3 antag
CCO[C@H]1OC(C(=O)NC2CC2)=C[C@@H](c2ccc(Br)cc2)[C@@H]1CCCO	i	-59	i	i	?
Cc1ccc2c(CC(=O)Nc3c(C(=O)c4ccc(C)c(F)c4)oc4ccccc34)coc2c1	i	i	i	i	nt
O=C(CCN1CCN(c2ccccc2F)CC1)Nc1ccc2c(c1)OCO2	i	i	40	i	i
COc1ccc(C)cc1N=Nc1ccc(O)c2ncccc12	i	i	i	i	-117
CCOc1ccccc1NC(=O)c1cn(C2CCCC2)c(=O)c2c1c1ccccc1n2C	i	i	i	i	nt
COC(=O)C(Cc1ccccc1)OS(N)(=O)=O (centres undefined)	i	i	i	i	-58
COc1ccc(-n2c(=S)[nH]c3cc(C(=O)NCc4ccco4)ccc3c2=O)c(OC)c1	i	i	i	i	-61
CNCCCNC(=O)c1ccc(/C=N/O)nc1	i	i	i	i	i
Cc1c(C(=O)N2CCC(C)CC2)c(S(=O)(=O)N2CCN(c3ccc(Cl)cc3)CC2)c(C)n1C	i	i	i	i	nt
COC(=O)c1cc(S(=O)(=O)NCc2ccccc2OC)cn1C	i	-48	i	i	i

Compound activity deposited in PubChem BioAssay by National Center for Advancing Translational Sciences (NCATS).
